Results as given in PubChem BioAssay (NCATS).
Records with an inconclusive call do not appear. The source made the active and inactive calls. Unless noted, calls follow the shape of the dose curve; as a rule, active = well fitted curve in either direction with a large enough effect (not every such curve was filed as active); inconclusive = small, poorly fitted or top-dose-only effect, or another doubt; inactive = flat fitted curve, though single readings scatter.

Tests used:
[1] = molecular target: Lysosomal acid glucosylceramidase (Homo sapiens) (UniProt P04062); test: Glucocerebrosidase-p2 (AID 348; in the data active = potency below about 10 µM; also: potency is read from the fitted curve at half-maximal effect); details: purified GBA, blue fluorogenic substrate, 40 min
Method in brief: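 Compounds titrated from 0.6 nM upwards against 0.2 nM enzyme in pH 5.9 citric acid/KH2PO4, taurocholate, tween-20; blue fluorogenic substrate 80 uM, 40 min room temperature, stopped and read Ex 365/Em 440 for AC50.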

[2] = AP1 Signaling Pathway (AID 357); details: ME-180 AP-1-bla reporter, EGF-induced, beta-lactamase ratio, 5 h; at 7.69 µM (top of the series) unless noted;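 also: ME-180 reporter cells stimulated with EGF at its EC50 level; % is scaled to controls: 0 for no effect and ±100 for the full control effect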
Method in brief: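 A ratiometric CCF4 readout (405 nm excitation; 460 and 530 nm emission) quantified AP-1-driven beta-lactamase in ME-180 cells after 5 h with compound and EC50 EGF; AC50 values were derived for activators and inhibitors.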

[3] = molecular target: Cytochrome P450 1A2 (Homo sapiens) (UniProt P05177); test: p450-cyp1a2 (AID 410; calls by dose curve; also: potency is read from the fitted curve at half-maximal effect;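 as to activity change, negative = inhibition: -100% = full effect of reference inhibitor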); details: recombinant CYP1A2, luciferin-ME demethylation, luminescence; series mostly up to 57 µM
Method in brief: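 Inhibition was calculated relative to 57 uM furafylline (full inhibition). The reaction used human CYP1A2 at 20nM with Luciferin-ME at its Km, 100uM, driven by an NADPH-regenerating system for 60 min at room temperature.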

[4] = NFAT Signaling Pathway (AID 444); details: Jurkat NFAT-bla M1, carbachol, beta-lactamase ratio, 5 h; at 7.69 µM (top of the series) unless noted;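 also: carbachol stimulus at about its EC50 of 1 µM final; % is scaled to controls: 0 for no effect and ±100 for the full control effect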
Method in brief: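 Jurkat cells carrying an NFAT-driven β-lactamase reporter and co-transfected muscarinic M1 receptor were treated with compound plus carbachol (1 uM final, an EC50 level) for 5 h at 37 °C. CCF4 loading followed for 1 h at RT; 460/530 nm ratio gave %activity.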

[5] = Stat Signaling Pathway (AID 446); details: ME-180 SIE beta-lactamase reporter, IL-6 stimulated, 5 h; at 7.69 µM (top of the series) unless noted;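 also: ME-180 cervical cancer cells given 40 pM IL-6 alongside compound; SIE-controlled beta-lactamase reporter measured as 460/530 nm FRET emission ratio; % is scaled to controls: 0 for no effect and ±100 for the full control effect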
Method in brief: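 Screening format detects activators and inhibitors alike: ME-180 SIE-bla cells stimulated at 40 pM IL-6 for 5 hrs with compound, then dual-emission beta-lactamase read at 405 nm excitation.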

[6] = molecular target: Glucocorticoid receptor (Homo sapiens) (UniProt P04150); test: GR-EFC Redistribution (AID 451; calls by dose curve; also: potency is read from the fitted curve at half-maximal effect); details: CHO-K1 GR-EFC translocation, beta-gal luminescence, 2 h
Method in brief: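 CHO-K1 cells stably expressing nuclear-localized β-gal enzyme acceptor and GR fused C-terminally to the enzyme donor fragment; ligand-driven nuclear translocation restores β-gal by complementation. Compounds titrated up to 46 uM final, 2 h at 37 °C; luminescence read.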

[7] = molecular target: Mitogen-activated protein kinase 10 (Mus musculus) (UniProt Q61831); test: JNK3 AlphaScreen Assay (AID 530); details: JNK3 lysate, c-Jun phosphorylation; series mostly up to 57.1 µM;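 also: kinase came from lysate of stimulated human HepG2 cells; signal reports phosphorylation of biotinylated GST-cJun 1-79 at Ser73 with 10 µM ATP; % is scaled to controls: 0 for no effect and ±100 for the full control effect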
Method in brief: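 JNK3 came from HepG2 lysates pre-activated with IL-1beta and TNF-alpha and phosphorylated biotinylated GST-cJun (1-79) at 10 uM ATP, pH 7.6, room temperature. Compounds were titrated. AlphaScreen signal used anti-phospho-cJun (Ser73) antibody.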

[8] = molecular target: 3',5'-cyclic-AMP phosphodiesterase 4B (Homo sapiens) (UniProt Q07343); test: qHTS Assay for Inhibitors of PDE-IV (AID 607; active = well fitted activation curve with a large enough effect in the main read-out, with a control signal flat, not every such curve was filed as active; also: % of control where 0% means no effect); details: HEK293 ACTOne CNG channel cells, membrane potential fluorescence; series mostly up to 22.9 µM
Method in brief: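 The readout is membrane depolarisation from a cAMP-sensing CNG channel, detected with a potential dye at ex 535/em 590. Cells were HEK293-derived (endogenous PDE-IV) at 1000 cells/well, titrated up to 22.9 uM final.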

[9] = molecular target: Cytochrome P450 3A4 (Homo sapiens) (UniProt P08684); test: qHTS Assay for Inhibitors and Substrates of Cytochrome P450 3A4 (AID 884; active = well fitted curve in the direction sought with a large enough effect; an effect the other way counts as inactive or inconclusive; also: nearly all actives have a fitted effect of over 50% in size; also: potency is read from the fitted curve at half-maximal effect); details: recombinant CYP3A4, Luciferin-PPXE luminescence; series mostly up to 57.1 µM
Method in brief: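 20 nM human CYP3A4 with 25 uM Luciferin-PPXE (at KM) in 200 mM KPO4, preincubated 10 min with compound; NADPH regeneration started a 60 min RT reaction. Luciferin detected by luminescence, normalized to 57 uM ketoconazole as full inhibition.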

[10] = molecular target: Cytochrome P450 3A4 (Homo sapiens) (UniProt P08684); test: qHTS Assay for Activators of Cytochrome P450 3A4 (AID 885; active = well fitted curve in the direction sought with a large enough effect; an effect the other way counts as inactive or inconclusive; also: nearly all actives have a fitted effect of over 65% in size; also: potency is read from the fitted curve at half-maximal effect); details: recombinant CYP3A4, Luciferin-PPXE luminescence, 60 min; series mostly up to 57.1 µM
Method in brief: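 Steps: enzyme/substrate mix dispensed; compound added, 10 min RT; NADPH regeneration solution added, 60 min RT; luciferin detection buffer stops reaction; 20 min later luminescence measured.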

[11] = qHTS Assay for Lipid Storage Modulators (AID 1519; calls by dose curve); details: Drosophila S3 cells, BODIPY lipid droplet/cell ratio, laser cytometry, cells loaded with oleic acid; for activity change, negative = inhibition: at 57.5 µM (top of the series)
Method in brief: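 Cells seeded at 5,000 per well were treated with compounds over a concentration series and loaded with oleic acid (400 uM, as added). Lipid droplet fluorescence (488 nm excitation, 500-530 nm channel) was read by laser-scanning cytometry and normalized to 20 uM Triacsin C.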

[12] = Primary qHTS for small molecule stabilizers of the endoplasmic reticulum resident proteome: Secreted ER Calcium Modulated Protein (SERCaMP) assay (AID 1508630; active = well fitted curve in the direction sought with a large enough effect; an effect the other way counts as inactive or inconclusive; also: % is scaled to controls: 0 for no effect and ±100 for the full control effect); details: SH-SY5Y GLuc-SERCaMP (Gaussia luciferase released on ER calcium loss) secretion, thapsigargin, luminescence; series mostly up to 38.4 µM
Method in brief: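 GLuc-SERCaMP-expressing SH-SY5Y cells, pretreated 16 h with compound, are challenged with thapsigargin to empty ER calcium stores; after 4 h, coelenterazine is added directly to the medium and luminescence is imaged.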

[13] = molecular target: Cytochrome P450 2C9 (Homo sapiens) (UniProt P11712); test: qHTS Assay for Inhibitors and Substrates of Cytochrome P450 2C9 (AID 883; active = well fitted curve in the direction sought with a large enough effect; an effect the other way counts as inactive or inconclusive; also: potency is read from the fitted curve at half-maximal effect; nearly all actives have a fitted effect of over 60% in size); details: recombinant CYP2C9, luciferin-H luminescence, 60 min; series mostly up to 57.1 µM
Method in brief: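 Human CYP2C9 (10nM) hydroxylated Luciferin-H (100uM, at its KM) to luciferin in 25mM KPO4. Compound was preincubated 10 min at 37C, then NADPH regeneration started a 60 min reaction at 37C. Luminescence was read after detection reagent, normalized to 57uM sulphaphenazole.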

[14] = molecular target: Cytochrome P450 2D6 (Homo sapiens) (UniProt P10635); test: qHTS Assay for Inhibitors and Substrates of Cytochrome P450 2D6 (AID 891; active = well fitted curve in the direction sought with a large enough effect; an effect the other way counts as inactive or inconclusive; also: potency is read from the fitted curve at half-maximal effect; nearly all actives have a fitted effect of over 60% in size); details: recombinant CYP2D6, luciferin-ME EGE luminescence; series mostly up to 57.1 µM
Method in brief: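 Human CYP2D6 (5 nM) with 30 uM Luciferin-ME EGE (at Km) in 100 mM KPO4, compound preincubated 10 min, then NADPH regeneration system for 60 min at room temperature. Luciferin read by luminescence; normalized to 1.43 uM quinidine.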

[15] = molecular target: Cytochrome P450 2C19 (Homo sapiens) (UniProt P33261); test: qHTS Assay for Inhibitors and Substrates of Cytochrome P450 2C19 (AID 899; active = well fitted curve in the direction sought with a large enough effect; an effect the other way counts as inactive or inconclusive; also: potency is read from the fitted curve at half-maximal effect; nearly all actives have a fitted effect of over 60% in size); details: recombinant CYP2C19, luciferin-H EGE luminescence; series mostly up to 57.1 µM
Method in brief: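 Human CYP2C19 (5nM) with Luciferin-H EGE at 10uM (its KM) in 50mM KPO4 was preincubated with compound for 10 min at 37C. NADPH regeneration started a 60 min 37C reaction. Luciferin was read by luminescence, normalized to 57uM ketoconazole.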

[16] = measured here: cell count channel max response
[17] = measured here: lipid channel max response

Sequence of 3',5'-cyclic-AMP phosphodiesterase 4B (Homo sapiens) (Q07343 whole entry, looked up): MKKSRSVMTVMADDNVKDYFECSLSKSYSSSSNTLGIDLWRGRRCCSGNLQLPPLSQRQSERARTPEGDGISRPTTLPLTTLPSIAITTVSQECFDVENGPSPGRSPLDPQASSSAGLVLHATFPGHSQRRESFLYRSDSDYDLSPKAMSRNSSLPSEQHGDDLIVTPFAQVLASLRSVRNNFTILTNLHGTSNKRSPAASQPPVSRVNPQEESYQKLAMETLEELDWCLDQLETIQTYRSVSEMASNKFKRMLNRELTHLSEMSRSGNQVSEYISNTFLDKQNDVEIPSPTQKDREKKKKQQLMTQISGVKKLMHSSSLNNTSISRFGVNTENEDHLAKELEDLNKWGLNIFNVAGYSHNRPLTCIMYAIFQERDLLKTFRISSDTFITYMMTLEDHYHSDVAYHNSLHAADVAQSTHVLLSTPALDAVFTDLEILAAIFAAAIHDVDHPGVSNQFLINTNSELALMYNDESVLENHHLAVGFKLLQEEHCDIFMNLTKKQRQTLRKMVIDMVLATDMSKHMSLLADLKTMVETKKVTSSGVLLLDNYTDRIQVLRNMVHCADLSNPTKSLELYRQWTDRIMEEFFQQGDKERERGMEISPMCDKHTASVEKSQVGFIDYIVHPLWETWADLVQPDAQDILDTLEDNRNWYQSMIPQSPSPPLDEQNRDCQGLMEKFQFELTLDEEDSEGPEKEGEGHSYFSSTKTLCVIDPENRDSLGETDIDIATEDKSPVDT
Sequence of Glucocorticoid receptor (Homo sapiens) (P04150 whole entry, looked up, the tested form may be a part): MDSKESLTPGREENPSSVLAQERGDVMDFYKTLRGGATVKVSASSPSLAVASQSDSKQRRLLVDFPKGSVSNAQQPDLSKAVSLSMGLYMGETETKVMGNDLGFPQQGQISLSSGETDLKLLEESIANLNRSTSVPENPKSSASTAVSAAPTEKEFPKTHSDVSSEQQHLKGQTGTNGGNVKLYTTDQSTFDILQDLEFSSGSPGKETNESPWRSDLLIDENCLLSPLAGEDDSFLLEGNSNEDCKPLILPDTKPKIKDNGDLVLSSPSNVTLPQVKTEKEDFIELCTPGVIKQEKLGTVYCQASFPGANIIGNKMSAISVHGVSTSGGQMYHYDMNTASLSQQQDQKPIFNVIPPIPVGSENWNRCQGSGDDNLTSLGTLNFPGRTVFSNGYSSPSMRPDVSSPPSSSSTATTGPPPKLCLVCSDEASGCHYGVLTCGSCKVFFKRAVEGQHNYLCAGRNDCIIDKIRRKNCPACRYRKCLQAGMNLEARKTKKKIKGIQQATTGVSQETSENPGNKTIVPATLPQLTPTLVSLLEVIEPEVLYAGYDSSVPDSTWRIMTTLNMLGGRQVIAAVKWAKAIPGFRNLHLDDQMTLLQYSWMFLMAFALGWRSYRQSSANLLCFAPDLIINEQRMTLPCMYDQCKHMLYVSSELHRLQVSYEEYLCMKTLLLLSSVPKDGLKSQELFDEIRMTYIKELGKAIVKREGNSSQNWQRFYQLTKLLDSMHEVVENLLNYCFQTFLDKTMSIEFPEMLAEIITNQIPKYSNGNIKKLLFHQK
Sequence of Cytochrome P450 3A4 (Homo sapiens) (P08684 whole entry, looked up): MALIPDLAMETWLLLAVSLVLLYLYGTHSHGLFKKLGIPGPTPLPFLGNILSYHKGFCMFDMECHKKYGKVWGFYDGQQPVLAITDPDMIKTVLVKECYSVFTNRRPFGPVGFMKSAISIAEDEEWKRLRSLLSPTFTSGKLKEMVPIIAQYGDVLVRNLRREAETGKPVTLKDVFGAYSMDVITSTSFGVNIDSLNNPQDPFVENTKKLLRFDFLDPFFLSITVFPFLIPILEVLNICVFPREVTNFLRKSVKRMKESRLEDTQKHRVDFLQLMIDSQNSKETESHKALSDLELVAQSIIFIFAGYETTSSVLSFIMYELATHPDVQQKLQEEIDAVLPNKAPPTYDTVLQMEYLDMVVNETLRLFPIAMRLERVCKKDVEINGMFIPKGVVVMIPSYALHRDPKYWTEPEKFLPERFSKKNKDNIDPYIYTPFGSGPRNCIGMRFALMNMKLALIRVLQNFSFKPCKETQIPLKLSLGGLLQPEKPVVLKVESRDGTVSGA
Sequence of Lysosomal acid glucosylceramidase (Homo sapiens) (P04062 whole entry, looked up): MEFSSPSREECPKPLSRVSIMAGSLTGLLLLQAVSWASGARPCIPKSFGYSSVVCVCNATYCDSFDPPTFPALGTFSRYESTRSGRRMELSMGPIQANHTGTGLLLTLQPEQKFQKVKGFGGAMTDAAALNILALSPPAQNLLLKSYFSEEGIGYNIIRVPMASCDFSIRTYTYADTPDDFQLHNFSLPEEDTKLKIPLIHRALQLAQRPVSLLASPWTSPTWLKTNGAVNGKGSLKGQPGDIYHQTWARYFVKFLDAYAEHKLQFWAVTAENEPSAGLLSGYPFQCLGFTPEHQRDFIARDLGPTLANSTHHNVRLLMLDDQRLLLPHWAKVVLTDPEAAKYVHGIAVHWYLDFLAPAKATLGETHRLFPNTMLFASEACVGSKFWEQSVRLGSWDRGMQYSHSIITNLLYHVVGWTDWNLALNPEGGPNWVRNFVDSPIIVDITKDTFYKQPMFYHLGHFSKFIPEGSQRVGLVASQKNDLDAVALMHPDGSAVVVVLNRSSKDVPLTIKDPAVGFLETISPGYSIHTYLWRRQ
Sequence of Cytochrome P450 1A2 (Homo sapiens) (P05177 whole entry, looked up): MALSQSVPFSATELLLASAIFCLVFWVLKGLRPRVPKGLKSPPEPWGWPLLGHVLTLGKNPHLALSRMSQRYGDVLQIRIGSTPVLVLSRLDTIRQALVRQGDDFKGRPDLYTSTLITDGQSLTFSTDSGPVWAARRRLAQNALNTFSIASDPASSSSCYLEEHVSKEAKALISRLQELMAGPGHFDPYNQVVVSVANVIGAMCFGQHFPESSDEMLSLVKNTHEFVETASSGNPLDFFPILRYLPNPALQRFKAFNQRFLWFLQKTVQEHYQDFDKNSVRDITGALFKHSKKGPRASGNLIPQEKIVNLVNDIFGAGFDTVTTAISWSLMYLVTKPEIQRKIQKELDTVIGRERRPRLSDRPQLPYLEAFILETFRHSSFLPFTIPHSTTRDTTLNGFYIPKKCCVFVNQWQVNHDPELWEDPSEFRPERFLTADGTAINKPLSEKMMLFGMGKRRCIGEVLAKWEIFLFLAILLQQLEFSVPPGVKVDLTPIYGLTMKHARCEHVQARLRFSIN
Sequence of Cytochrome P450 2C19 (Homo sapiens) (P33261 whole entry, looked up): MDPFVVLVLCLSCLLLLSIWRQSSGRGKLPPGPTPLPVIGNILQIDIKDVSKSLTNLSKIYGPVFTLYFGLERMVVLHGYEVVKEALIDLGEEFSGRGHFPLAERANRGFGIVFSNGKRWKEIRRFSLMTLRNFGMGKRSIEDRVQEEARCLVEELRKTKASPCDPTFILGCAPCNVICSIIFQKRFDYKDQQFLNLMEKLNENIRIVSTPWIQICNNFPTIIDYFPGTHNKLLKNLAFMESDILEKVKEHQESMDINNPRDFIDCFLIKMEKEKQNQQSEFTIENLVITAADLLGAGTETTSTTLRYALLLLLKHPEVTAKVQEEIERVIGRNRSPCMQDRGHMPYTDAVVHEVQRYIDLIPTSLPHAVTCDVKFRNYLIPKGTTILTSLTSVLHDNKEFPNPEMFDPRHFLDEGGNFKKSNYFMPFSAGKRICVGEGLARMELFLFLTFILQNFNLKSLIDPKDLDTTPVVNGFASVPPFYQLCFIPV
Sequence of Cytochrome P450 2C9 (Homo sapiens) (P11712 whole entry, looked up): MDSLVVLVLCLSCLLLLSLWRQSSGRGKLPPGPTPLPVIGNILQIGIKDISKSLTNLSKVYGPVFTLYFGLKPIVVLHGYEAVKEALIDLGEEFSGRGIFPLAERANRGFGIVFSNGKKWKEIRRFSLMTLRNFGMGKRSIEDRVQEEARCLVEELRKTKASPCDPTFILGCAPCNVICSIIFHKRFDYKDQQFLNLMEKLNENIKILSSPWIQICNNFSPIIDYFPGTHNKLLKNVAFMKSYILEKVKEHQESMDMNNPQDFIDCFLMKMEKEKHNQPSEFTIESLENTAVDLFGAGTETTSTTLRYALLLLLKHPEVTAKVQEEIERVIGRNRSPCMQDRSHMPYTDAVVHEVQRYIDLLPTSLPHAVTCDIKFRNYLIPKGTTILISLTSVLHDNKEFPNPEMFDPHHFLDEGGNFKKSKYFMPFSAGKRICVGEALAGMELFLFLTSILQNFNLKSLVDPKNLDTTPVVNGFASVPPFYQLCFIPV
Sequence of Cytochrome P450 2D6 (Homo sapiens) (P10635 whole entry, looked up): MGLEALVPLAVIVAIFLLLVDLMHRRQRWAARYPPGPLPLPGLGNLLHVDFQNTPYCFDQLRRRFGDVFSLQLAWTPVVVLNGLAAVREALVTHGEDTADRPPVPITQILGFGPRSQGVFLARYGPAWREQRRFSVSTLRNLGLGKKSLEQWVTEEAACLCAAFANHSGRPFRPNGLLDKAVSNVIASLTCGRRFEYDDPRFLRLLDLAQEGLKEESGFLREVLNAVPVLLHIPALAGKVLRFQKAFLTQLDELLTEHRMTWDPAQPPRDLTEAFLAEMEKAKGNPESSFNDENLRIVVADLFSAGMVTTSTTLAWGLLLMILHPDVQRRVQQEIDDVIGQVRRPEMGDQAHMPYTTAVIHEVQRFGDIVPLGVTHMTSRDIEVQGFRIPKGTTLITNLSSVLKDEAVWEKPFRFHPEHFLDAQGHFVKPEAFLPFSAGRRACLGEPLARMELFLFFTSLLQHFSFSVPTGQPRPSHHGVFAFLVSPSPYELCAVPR

O=C(c1csnn1)N1CCC2(CC1)CN(c1ccccn1)C2
22.2%: max response [11, 17]
inactive: Potency [1] > 11.4 µM | activity change, negative = inhibition [2] -7.48% | Potency [3] | activity change, negative = inhibition [4] -19.4% | activity, negative = inhibition [5] -1.49% | Potency [6] > 46 µM | outcome [7] | Potency [8] | Potency [9] | activity change, negative = inhibition [11] 4.89% | Potency [12]
active: Potency [10] 25.1 µM
15.6%: max response [11, 16]

O=C(c1cnccn1)N1CCC[C@@]2(CCN(c3ncccn3)C2)C1
9.64%: max response [11, 16]
inactive: Potency [1] > 11.4 µM | activity change, negative = inhibition [2] -3.69% | Potency [3] | activity change, negative = inhibition [4] 7.98% | activity, negative = inhibition [5] -3.83% | Potency [6] > 46 µM | outcome [7] | Potency [8] | Potency [10] | activity change, negative = inhibition [11] 5.72% | Potency [12]
19.5%: max response [11, 17]

O=C(c1csnn1)N1CCC2(CCCN(c3ccccc3)C2)CC1
active: Potency [13] 7.94 µM
inactive: Potency [1] > 11.4 µM | activity change, negative = inhibition [2] -2.99% | Potency [3] | activity change, negative = inhibition [4] 1.2% | activity, negative = inhibition [5] -8.69% | Potency [6] > 46 µM | outcome [7] | Potency [8] | Potency [10] | activity change, negative = inhibition [11] -0.699% | Potency [12]
11.5%: max response [11, 17]
7.99%: max response [11, 16]

O=S(=O)(c1ccccc1)N1CCC2(CCN(C(c3ccccc3)c3ccccc3)CC2)CC1
22.7%: max response [11, 17]
inactive: Potency [1] > 11.4 µM | activity change, negative = inhibition [2] -13.4% | Potency [3] | activity change, negative = inhibition [4] -19.9% | activity, negative = inhibition [5] -5.59% | Potency [6] > 46 µM | outcome [7] | Potency [8] | Potency [9] | activity change, negative = inhibition [11] 6.93% | Potency [12]
active: Potency [10] 12.6 µM
11.2%: max response [11, 16]

COCC(=O)N1CCC2(CC1)CN(C(c1ccccc1)c1ccccc1)C2
inactive: Potency [1] > 11.4 µM | activity change, negative = inhibition [2] 3.82% | Potency [3] | activity change, negative = inhibition [4] 11.6% | activity, negative = inhibition [5] -8.6% | Potency [6] > 46 µM | outcome [7] | Potency [8] | Potency [9] | activity change, negative = inhibition [11] 2.84% | Potency [12]
-6.58%: max response [11, 17]
active: Potency [10] 25.1 µM | Potency [14] 2.51 µM
-11.5%: max response [11, 16]

O=C(c1cccc(F)c1)N1CCC[C@@]2(CCN(Cc3nccs3)C2)C1
16.4%: max response [11, 16]
22.4%: max response [11, 17]
active: Potency [3] 12.6 µM | Potency [9] 7.94 µM | Potency [15] 2.51 µM
inactive: Potency [1] > 11.4 µM | activity change, negative = inhibition [2] 2.29% | activity change, negative = inhibition [4] 7.56% | activity, negative = inhibition [5] -0.114% | Potency [6] > 46 µM | outcome [7] | Potency [8] | Potency [10] | activity change, negative = inhibition [11] 3.24% | Potency [12]
